# KB-V1 cytotox: qHTS assay for MDR1-selective chemotherapeutics: Primary screen using the drug-selected MDR subline cells KB-V1. KB-V1 MDR cells viability, CellTiter-Glo, 72 h. 400,000 tested, 3.4% active. AID 1347076, 2019. Potency, µM (top dose mostly 46.1 µM), actives largely listed as cytotoxic; also: potency is read from the fitted curve at half-maximal effect; % is scaled to controls: 0 for no effect and ±100 for the full control effect; nearly all actives have a fitted effect of over 60% in size
#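 Drug-selected KB-V1 cells, grown in DMEM lacking phenol red with 10% FBS, receive compound titrations; after three days at 37 degrees C, surviving cell ATP is quantified by CellTiter-Glo luminescence and responses normalized and curve-fitted.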
# SW480 rereplic: A quantitative high throughput screen for small molecules that induce DNA re-replication in SW480 colon adenocarcinoma cells; SW480 DNA re-replication, Hoechst DNA content imaging, 48 h; Potency, µM (doses to about 46.1 µM), inactives show at the highest dose re-replication activation, usual class: activators; 340,000 tested, 1.8% active; AID 624297, 2012; also: potency is read from the fitted curve at half-maximal effect; % of control where 0% means no effect; nearly all actives have a fitted effect of over 55% in size
#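 Image-based read-out: total Hoechst fluorescence of nuclei (405 nm excitation, 500-530 nm emission), with hits raising the fraction of high-intensity nuclei. SW480 colon cells incubated 48 hr with compounds at 37 C.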
# MCF10A rereplic: A quantitative high throughput screen for small molecules that induce DNA re-replication in MCF 10a normal breast cells; MCF 10A DNA re-replication, Hoechst nuclear intensity, 48 h; Potency, µM (top dose mostly 46.1 µM), without a hit: at the highest dose activity, positive = re-replication, actives largely listed as activators; 350,000 tested, 2.9% active; AID 624296, 2012; also: potency is read from the fitted curve at half-maximal effect; % of control where 0% means no effect; nearly all actives have a fitted effect of over 50% in size
# Giardia kill: Small Molecules that selectively kill Giardia lamblia: qHTS. Giardia lamblia trophozoite viability. activity change, % at 7.66 µM, hits read low. 340,000 tested, 0.15% active; in the data active = activity change below about -80%; inconclusive = between about -30% and that limit;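 also: parasites exposed to compound for two days anaerobically before the ATP read; % is scaled to controls: 0 for no effect and ±100 for the full control effect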
#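 ATP-content bioluminescence gauges trophozoite survival. Cells (100/well) receive compound and incubate anaerobically for 48 hrs at 37 deg C; detection reagent follows for 15-30 min at room temperature.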
# S-ASM inh: Inhibitors of Secretory Acid Sphingomyelinase (S-ASM): qHTS; placental ASM, HMU-PC fluorogenic substrate, 60 min; AID 504937, 2011; Sphingomyelin phosphodiesterase (Homo sapiens), P17405; Potency, µM (series often up to 57.5 µM), without a hit: at the top dose activity change, negative = inhibition, most hits filed as inhibitors; 340,000 tested, 0.006% active; also: potency is read from the fitted curve at half-maximal effect
# Target sequence (P17405 47-631 limits assumed): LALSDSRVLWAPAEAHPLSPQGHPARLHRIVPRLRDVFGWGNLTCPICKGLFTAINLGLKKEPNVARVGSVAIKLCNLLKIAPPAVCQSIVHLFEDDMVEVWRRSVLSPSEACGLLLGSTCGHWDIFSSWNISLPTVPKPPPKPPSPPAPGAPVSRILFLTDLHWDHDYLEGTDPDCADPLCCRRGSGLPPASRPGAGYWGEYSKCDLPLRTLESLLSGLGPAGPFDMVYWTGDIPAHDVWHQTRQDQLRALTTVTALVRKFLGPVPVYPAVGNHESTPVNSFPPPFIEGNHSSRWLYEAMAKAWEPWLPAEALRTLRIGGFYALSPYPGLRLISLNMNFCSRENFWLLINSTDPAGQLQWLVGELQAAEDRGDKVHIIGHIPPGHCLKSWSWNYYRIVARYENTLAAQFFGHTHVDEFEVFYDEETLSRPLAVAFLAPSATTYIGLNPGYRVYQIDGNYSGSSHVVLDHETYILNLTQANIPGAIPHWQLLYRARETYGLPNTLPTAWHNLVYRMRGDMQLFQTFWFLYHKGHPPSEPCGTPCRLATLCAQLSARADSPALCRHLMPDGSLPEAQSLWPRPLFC
#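 Human placenta-derived ASM enzyme was preincubated with compound for 10 minutes at room temperature, then given fluorogenic substrate HMU-PC0 (9 uM final) for 60 minutes at 37 °C; a pH 10 stop preceded fluorescence reading at Ex 386/Em 447 nm.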
# KB-3-1 cytotox: qHTS assay for MDR1-selective chemotherapeutics: Primary screen using the parental adenocarcinoma cell KB-3-1 | Potency, µM (titrated, usually from 46.1 µM), actives largely listed as cytotoxic | KB-3-1 viability, CellTiter-Glo ATP luminescence, 72 h | 400,000 tested, 1.4% active; also: potency is read from the fitted curve at half-maximal effect; % is scaled to controls: 0 for no effect and ±100 for the full control effect; nearly all actives have a fitted effect of over 60% in size
#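 Luminescent ATP read-out (CellTiter-Glo) measures survival of drug-naive KB-3-1 cells after 72 h compound exposure at 37 °C. Titration series was screened from lowest to highest concentration, with DMSO vehicle plates as background controls.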
# An asterisk follows results filed as active; i = inactive; ? = inconclusive; / = no result shown; [ ] = remark or other dose. An excerpt weighted towards active compounds, which were near 6.9% of everything screened. Unless noted, calls follow the shape of the dose curve; as a rule, active = well fitted curve in the direction sought with a large enough effect; inconclusive = small, poorly fitted or top-dose-only effect, or another doubt; inactive = no such curve, though single readings can be large; an effect the other way counts as inactive or inconclusive.
SMILES,KB-V1 cytotox,SW480 rereplic,MCF10A rereplic,Giardia kill,S-ASM inh,KB-3-1 cytotox
COc1nc(N(c2ccccc2)c2ccccc2)nc(-n2ccnc2)n1,?,-5%,16µM*,1,-7%,i
CN(C)S(=O)(=O)c1ccc2nnn(OCC(=O)NC34CC5CC(CC(C5)C3)C4)c2c1,3.7µM*,-1%,22%,-2,1%,i
CN1CCc2nc3sc(C(=O)NCc4ccccc4)c(N)c3cc2C1,i,-1%,18µM*,-4,27%,i
Cc1ccc(NC(=O)CN2CCc3ccccc3C2)cc1S(=O)(=O)N1CCOCC1,8.2µM*,8%,-5%,-2,1%,i
CCOC(=O)c1ccccc1NC(=O)c1sc2ccccc2c1Cl,i,/,/,/,/,i
CN(C)NC1=CC(=[N+]2CCCC2)CC(C)(C)C1,i,-3%,8%,-3,-1%,i
Cc1cc(=O)[nH]c(N=N/C(=N/Nc2ccc(O)cc2)c2ccccc2)n1,i,-2%[9.22 µM],?,2,?,?
CCN[C@@H]1CN(CCCOC)S(=O)(=O)c2sc(S(N)(=O)=O)cc21,/,-6%[20.6 µM],-2%[20.6 µM],/,/,/
CN1/C(=N\O)c2cccc3cccc1c23,?,19%,18µM*,-9,420%,?
CCN(CC)S(=O)(=O)c1ccc(-c2csc(=Nc3cccc(C(F)(F)F)c3)n2Cc2ccc3c(c2)OCO3)cc1,i,/,/,/,/,i
CC(C)c1ccc(NC(=O)CSc2nnc(-c3ccccn3)n2C)cc1,5.2µM*,-13%,-2%,8,-3%,i
COc1cc2c(cc1OC)[C@@H](NC(=O)CCc1ccccc1)[C@H](O)C2,i,-68%,-3%,1,0%,i
CCCCn1c(SCC(=O)Nc2nnc(C(C)C)s2)nc2c1c(=O)n(C)c(=O)n2C,2.3µM*,-8%,?,2,0%,?
COc1nc(-c2cccs2)cc(-c2ccc(C)cc2)c1C#N,11µM*,4µM*,?,9,104%,16µM*
Brc1ccc(-c2ccc(/C=N/Nc3nc(N4CCOCC4)nc(N4CCOCC4)n3)o2)cc1,i,?,5%,-18,182%,i
Cc1ccc(Nc2c(-c3ccco3)nc3ccc(C)cn23)cc1,i,/,/,/,/,i
Cc1ccc2nc(-c3ccco3)c(Nc3ccccc3)n2c1,10µM*,?,11%,-8,114%,i
Cc1csc(=Nc2c(C)n(C)n(-c3ccccc3)c2=O)n1Cc1ccccc1,i,4%,1%,-10,3%,i
Cc1cc(Br)cc(Cl)c1OCC(=O)NC(=O)NCc1ccccc1,i,7%,18µM*,4,-1%,i
O=C(Nc1ccccc1C(=O)O)c1ccc(NC(=O)C2CCCCC2)cc1,i,-33%,3%,0,14%,i
COc1cc2c(cc1OC)C(c1cc(Br)ccc1F)N(C(=O)CCl)CC2 (configuration not stated),i,14%,3.3µM*,-11,4%,?
S=C(NCCSCc1ccccc1Cl)Nc1ccccc1,?,-1%,13µM*,-4,-5%,i
C#C[C@]1(O)CCC2C3CCC4=CC(=O)CC[C@@H]4C3CC[C@@]21C (some centres not stated),2.9µM*,-6%,-4%,-8,-1%,?
CC(C)Cc1nc2oc3c(NCc4cccnc4)ncnc3c2c2c1CCC2,?,-20%,-1%,8,-2%,i
CC(C)COc1ccc2[nH]c3c(c2c1)CCCC3=O,0.18µM*,-4%,0%,8,102%,0.92µM*
SMILES,KB-V1 cytotox,SW480 rereplic,MCF10A rereplic,Giardia kill,S-ASM inh,KB-3-1 cytotox
COC(=O)C1=C(C)NC(=O)CC1c1cc2c(cc1Br)OCO2 (configuration not stated),i,-7%,4%,-7,1%,i
CNc1nc2c(c(=O)n(C)c(=O)n2C)n1CCCc1ccccc1,8.2µM*,-3%,12%,0,-3%,?
Cc1ccc(NC(=O)C2CCCN(S(=O)(=O)c3cccc4nsnc34)C2)cc1C (configuration not stated),i,/,/,/,/,i
Cc1ccc(C(=O)NCC(=O)N(C)CC(=O)Nc2ccccc2Br)s1,21µM*,-4%,-2%,7,6%,i
C=CCN(CC=C)Cc1c(O)ccc2c(=O)c(-c3ccccc3)coc12,i,?,21µM*,-7,40%,i
Cc1nc(NC(=O)c2ccccc2)sc1-c1csc(N)n1,?,-1%,16µM*,5,-2%,3.7µM*
CS(=O)(=O)N(CC(=O)NC1CCCC1)Cc1ccc(Cl)cc1,15µM*,-4%,2%,1,5%,i
O=S(=O)(c1ccc2nc(Cc3ccccc3)[nH]c2c1)N1CCOCC1,i,?,-3%,4,0%,i
Cc1cc(C)cc(C(=O)N2CC(=O)Nc3ccc(Br)cc3C2c2ccccc2)c1 (configuration not stated),15µM*,/,/,/,/,?
Cc1ccc(C)c(NC(=S)NCc2ccc3[nH]c4c(c3c2)CCCC4)c1,?,?,?,-6,-4%,?
COc1ccc(N2CCN(C(c3ccccc3OC)c3nnnn3C3CCCC3)CC2)cc1 (configuration not stated),i,1%,6%,-4,-15%,i
Cc1ccc(-c2csc(NC(=O)C3CCN(S(=O)(=O)c4cccs4)CC3)n2)cc1,9.2µM*,?,2%,6,-15%,6.5µM*
COc1ccc(Cn2c(SCc3ccc(C(=O)NC4CCCC4)cc3)nc3cccnc32)cc1,i,/,/,/,/,i
COc1cccc(/C=N/NC(=O)CSc2ccccc2C)c1O,6.5µM*,?,?,11,4%,?
Cc1cc(C)c(C)c(S(=O)(=O)Nc2ccccc2C(=O)NN2CCOCC2)c1C,i,-4%,1%,-4,1%,i
Cc1ccccc1Cn1nnc(C(=O)Nc2cccc(C)c2C)c1N,13µM*,3%,15µM*,-7,-4%,?
CS(=O)(=O)N(CC(=O)N/N=C/c1cc2c(cc1Br)OCO2)c1ccccc1Br,18µM*,-6%,1%,-3,-9%,?
COc1cc(OC)cc(-n2nnnc2SCC(=O)N2CCCc3ccccc32)c1,i,15%,7%,-18,2%,i
